HCV inhibitor = HCV inhibition | Potency, µM (doses to about 41.8 µM), inactives show top-dose activity change, negative = inhibition, hits mostly inhibitors | Huh7.5.1 HCVcc-Cre infection, luciferase reporter, 44 h | 340,000 compounds, 3.4% hits; active = well fitted inhibition curve with a large enough effect; inconclusive = small, poorly fitted or top-dose-only effect, or another doubt; inactive = no such curve, though single readings can be large or run the other way
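A cell-based infection assay in which seeded cells (1,000 per well) receive test compound after 4 h, are inoculated with HCVcc-Cre at approximately 0.5 moi, and are incubated 44 h before luminescence detection.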
Lassa entry inh = blocks Lassa virus binding to or entry into cells | Lassa virus pseudotype entry inhibition, cell reporter | Potency, µM (titrated, usually from 37.9 µM), for the others: top-dose activity change, negative = inhibition, hits mostly inhibitors | AID 540256 | 300,000 compounds, 1.2% hits; calls by dose curve; tested in HEK293 cells; note: nearly all actives have a fitted effect of over 50% in size
Vaccinia mCherry = inhibitors of vaccinia virus infection (mCherry reporter signal) | Vaccinia virus mCherry reporter infection, fluorescence | Potency, µM (titrated, usually from 36.5 µM), for the others: at the top dose activity change, negative = inhibition, most hits filed as inhibitors | 310,000 compounds, 0.63% hits | AID 720579; calls by dose curve; tested in A549 cells; note: nearly all actives have a fitted effect of over 35% in size
VACV Venus inh = vaccinia inhibition (Venus reporter); Vaccinia virus Venus reporter expression, fluorescence; Potency, µM (doses to about 36.5 µM), for the others: at the top dose activity change, negative = inhibition, hits mostly inhibitors; 330,000 compounds, 0.46% hits; calls by dose curve; tested in A549 cells; note: nearly all actives have a fitted effect of over 30% in size
MARV entry inh = Marburg virus entry inhibition; Potency, µM (series often up to 37.8 µM), without a hit: at the top dose activity change, negative = inhibition, hits mostly inhibitors; AID 540276; Marburg virus pseudotyped entry inhibition, cell reporter; 300,000 compounds, 1.8% hits; calls by dose curve; tested in HEK293 cells
Starred values were filed as active, the others as inactive; i = inactive; ? = inconclusive; . = no result shown; [ ] = remark or other dose. Sampled rows, rich in hits. Any-hit rate of the full collection: about 4.6%. % is set by controls: 0 for no effect and ±100 for the full control effect; potency is the fitted concentration of half-maximal effect.

SMILES	HCV inhibitor	Lassa entry inh	Vaccinia mCherry	VACV Venus inh	MARV entry inh
COc1cccc(/C=C2\SC(=O)N(CCC(=O)NNC(=O)c3cccc(Cl)c3)C2=O)c1	?	1.58µM*	i	-7.0%	-18.5%
O=C(COCc1cc(-c2ccc3c(c2)OCO3)on1)NCc1ccccc1Cl	.	9.1%[46.1 µM]	-15.0%	-13.3%	.
COc1cccc(Cn2cnc3c(NS(=O)(=O)c4cccc(Cl)c4Cl)c(C)c(C)cc32)c1	12.6µM*	?	.	.	?
Cc1ccc(/C=C2\Oc3cc(OC(=O)N4CCOCC4)ccc3C2=O)cc1	25.1%	6.2%	-12.7%	-4.5%	3.4%
Cc1ccccc1-n1c(SCC(=O)N/N=C/c2c(C)nn(-c3ccccc3)c2C)nc2ccccc2c1=O	?	?	-27.0%	?	7.31µM*
CN1CCC(N(C)S(=O)(=O)c2ccc(NC(=O)COc3ccc(Cl)cc3)cc2)CC1	12.6µM*	.	.	.	.
C[C@H](NC(=O)c1nc[nH]c1C(=O)NCc1ccc(CNC(=O)OC(C)(C)C)cc1)c1ccccc1	7.08µM*	.	?	?	.
CCN(CC)CCCNC(=O)c1ccc2c(c1)N(Cc1c(F)cccc1Cl)C(=O)c1ccccc1S2	.	?	-4.7%	?	6.31µM*
NC(=S)N/N=C/c1ccc(-c2cc(Cl)ccc2Cl)o1	?	?	3.16µM*	3.16µM*	?
CCCC(=O)N1CCN(c2ccc(NC(=O)c3ccc([N+](=O)[O-])o3)cc2)CC1	?	?	10µM*	10µM*	?
CC(C)CCNC(=O)/C=C/c1ccc(Br)cc1	-2.3%	1.58µM*	-15.8%	-7.3%	?
COC(=O)c1ccc(COc2ccccc2/C=C(\C#N)C(=O)Nc2ccccc2C)cc1	12.3%	?	-13.8%	-9.2%	-0.5%
COc1ccc(Br)cc1C(=O)Nc1cccc(-c2nnc(-c3ccco3)o2)c1	?	-7.7%	i	-1.9%	20.6µM*
O=C1/C(=N\S(=O)(=O)c2cccs2)C([n+]2cccc(Cc3ccccc3)c2)=C([O-])c2ccccc21	-77.3%	?	?	-27.3%	2.82µM*
COc1cc(CNCCO)cc(Br)c1OCc1cccs1	-9.7%	-15.0%	.	-15.3%	?
O=C(CN1C(=O)c2cccnc2Oc2ccc(Cl)cc21)NCCCc1ccccc1	11.2µM*	.	.	.	.
CCc1ccc(CNc2ncnc3onc(-c4ccc(Cl)cc4)c23)cc1	.	13.9%[46.1 µM]	-4.6%	-7.9%	-11.9%[46.1 µM]
O=C(Nc1ccc(N2CCN(C(=O)c3ccccc3)CC2)cc1)c1cc2ccccc2o1	?	14.1µM*	.	?	?
CCOC(=O)N1CCN(C(=O)c2oc3ccc(S(=O)(=O)N4CC(C)CC(C)C4)cc3c2C)CC1 (stereo unspecified)	?	14.5%	.	.	?
O=C(CSC1=NCCN1)NC(c1ccccc1)c1ccccc1	10µM*	?	-5.3%	-13.7%	-18.3%
CSc1ccc(C(=S)N2CCN(Cc3ccccc3)CC2)cc1	-4.3%	16.4µM*	.	.	-5.4%
CCOc1ccc2ncc3c(-c4cccc(OC)c4)nn(-c4ccccc4)c3c2c1	.	-10.9%[46.1 µM]	?	?	?
Cc1nc(N2CCN(C(=O)c3ccco3)CC2)c2c3c(sc2n1)CC(C)CC3 (stereo unspecified)	12.6µM*	?	.	.	13µM*
O=C(NCCOc1ccccc1)c1cncc(Br)c1	-7.9%	7.9%	.	-17.1%	9.4%
O=C(CSc1ncnc2ccccc12)Nc1cccc(S(=O)(=O)N2CCCC2)c1	11.5%	15.6%[46.1 µM]	-13.9%	-23.0%	?
SMILES	HCV inhibitor	Lassa entry inh	Vaccinia mCherry	VACV Venus inh	MARV entry inh
COc1cc(CNCc2cc3ccc(F)cc3nc2N2CCOCC2)cc(OC)c1OC	.	.	-2.6%	33.0%	.
CCc1ccc(-c2cc(C)no2)cc1S(=O)(=O)N1CCN(c2ccc(C(C)=O)cc2)CC1	6.31µM*	?	-14.1%	-6.2%	?
COc1ccccc1Nc1nc(-c2ccccc2)nc2ccccc12	10µM*	.	.	.	.
Cc1nc2ccccc2c(=O)n1NC(=O)Cc1ccc(Br)cc1	12.6%	?	1.78µM*	-9.0%	-9.7%
CCn1ccc2cc(S(=O)(=O)N3CCC(C(=O)NCC(C)c4ccccc4)CC3)ccc21 (stereo unspecified)	.	-15.3%[46.1 µM]	-9.9%	-4.1%	.
O=C(NCCCN1CCOCC1)C(=O)N/N=C/c1c(Cl)cccc1Cl	7.7%	1.6%	-4.4%	8.0%	-13.4%[46.1 µM]
Cc1occc1C(=O)Nc1cccc(-c2nc(CNC(=O)c3ccc4ccccc4n3)c(C)o2)c1	.	.	-3.2%	-21.1%	.
COc1ccc(C2(C(=O)NCC3Cc4cccc(-c5cccnc5)c4O3)CCCC2)cc1 (stereo unspecified)	.	.	-18.7%	-11.9%	.

High-throughput results as filed in PubChem BioAssay.
